Screens as filed in PubChem.
Shown are actives, neighbours in structure and some others; about 7.2% of the full set was active somewhere.
VLA-4 inh = inhibition in a human VLA-4 binding assay | VLA-4 expressing cells, ligand binding flow cytometry | P13612 | inhibition, % (about 7 µM as worked out from the volumes in the protocol) | 0.2% of 330,000 active; in the data active = inhibition above about 50%
Target sequence (P13612 whole entry, looked up): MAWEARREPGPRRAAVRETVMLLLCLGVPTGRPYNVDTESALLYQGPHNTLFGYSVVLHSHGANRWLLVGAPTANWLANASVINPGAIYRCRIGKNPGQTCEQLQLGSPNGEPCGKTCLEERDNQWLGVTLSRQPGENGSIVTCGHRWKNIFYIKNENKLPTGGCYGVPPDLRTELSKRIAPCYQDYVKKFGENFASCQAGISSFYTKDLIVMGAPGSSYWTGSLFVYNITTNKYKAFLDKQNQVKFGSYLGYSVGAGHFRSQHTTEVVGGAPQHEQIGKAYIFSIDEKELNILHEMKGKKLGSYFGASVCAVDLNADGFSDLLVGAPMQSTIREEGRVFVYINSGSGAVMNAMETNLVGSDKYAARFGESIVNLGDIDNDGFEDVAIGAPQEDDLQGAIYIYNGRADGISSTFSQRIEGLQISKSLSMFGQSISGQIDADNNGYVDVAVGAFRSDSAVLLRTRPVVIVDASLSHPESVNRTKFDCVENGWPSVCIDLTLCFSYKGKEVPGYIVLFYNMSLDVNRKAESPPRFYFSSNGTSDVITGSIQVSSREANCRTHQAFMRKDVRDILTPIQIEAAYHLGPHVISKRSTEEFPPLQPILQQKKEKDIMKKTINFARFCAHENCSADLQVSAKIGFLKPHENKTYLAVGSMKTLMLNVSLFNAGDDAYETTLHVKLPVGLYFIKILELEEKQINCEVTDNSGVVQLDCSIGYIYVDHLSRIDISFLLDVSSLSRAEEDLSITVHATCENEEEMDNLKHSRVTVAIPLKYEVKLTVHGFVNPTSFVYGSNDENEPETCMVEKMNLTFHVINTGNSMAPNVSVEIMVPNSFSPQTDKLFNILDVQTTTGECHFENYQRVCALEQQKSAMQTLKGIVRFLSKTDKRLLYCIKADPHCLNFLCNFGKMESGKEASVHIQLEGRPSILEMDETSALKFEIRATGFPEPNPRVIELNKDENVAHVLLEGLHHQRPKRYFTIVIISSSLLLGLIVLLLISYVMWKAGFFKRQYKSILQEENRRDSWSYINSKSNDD
SUMO Mot1 rescue = inhibitors of SUMOylation pathway: yeast Mot1-301 growth rescue; growth rescue, % at 18.8 µM; S. cerevisiae Mot1-301 growth rescue, ATP luminescence, 38.5C; percent above DMSO median, 100 means doubled; 1% of 320,000 active;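 active = every valid replicate shows activation above 250% relative to neutral control wells; inactive = the rest, any valid replicate at or below 250%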;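 also: OY570 slx delta 5 strain wells were the positive control but not used for scaling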
Bfl-1 A1 inh = inhibitors of the anti-apoptotic protein A1, read as caspase activation; MEF A1-2A-BIM cells, Caspase-Glo 3/7 luminescence, 3 h; percent of clofoctol response, vehicle zero; caspase activation, % (concentration not given with the values); 0.066% of 330,000 active; AID 2462;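 active = over half of replicate activation scores above 10%, or exactly half above 10 with the replicate mean above 10; inconclusive = replicate mean below 10 yet half the replicates above 10; inactive = over half of replicates below 10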
Efflux pump mplx = inhibitors of Candida antifungal efflux pumps expressed in yeast; S. cerevisiae Candida pump triplex, Nile Red efflux; inhibition, % at 10 µM; 0.44% of 330,000 active;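 active = plate passing quality check with inhibition over a set limit, or well fluorescence over plate mean plus 4 SD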;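 also: Nile Red retained in pooled yeast measured as flow cytometry median fluorescence; 0% = buffer negative control and 100% = Enniatin B positive control; higher means more Nile Red kept so more efflux inhibition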
AHR activator = activators of human aryl hydrocarbon receptor. activation, % at 5 µM. AHR-responsive luciferase reporter cells, luminescence. AID 2796. 2.5% of 320,000 active; in the data active = activation above about 47%;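 also: 0% = vehicle wells and 100% = reference agonist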
ALR H2O2 inh = blocks human ALR sulfhydryl oxidase activity. 3.8% of 290,000 active. P55789. inhibition, % (concentration not given with the values). purified ALR, DTT oxidation, H2O2 HRP-luminol luminescence;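 active = mean replicate inhibition above about 79%, with every replicate also reaching it, limit read from the data; inconclusive = only one of the two criteria met; inactive = mean below limit and not every replicate reaching it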
* hit, by the source's call; i = inactive; ? = inconclusive; nt = no result given.

SMILES | VLA-4 inh | SUMO Mot1 rescue | Bfl-1 A1 inh | Efflux pump mplx | AHR activator | ALR H2O2 inh
Cc1ccc(NC(=O)CCN2CCC(C(N)=O)CC2)cc1 | 10.6 | -10.4 | 0.0 | 0.1 | 2.3 | 0.9
c1ccc2nc(-c3ccc4c(c3)OCO4)ccc2c1 | 31.0 | 249.7 | -10.5 | 0.0 | 64.9* | 27.1
O=C(NC(=S)Nc1ccc2c(c1)OCCO2)c1ccccc1F | -15.1 | 87.6 | -5.6 | 0.1 | 58.3* | 0.1
CCOC(=O)c1ccccc1NC(=O)COC(=O)CSc1ccccc1 | -3.0 | 7.8 | -0.2 | 0.3 | 2.8 | -3.4
O=C(O)CN1C(=O)/C(=C\C(Br)=C\c2ccccc2)SC1=S | 6.0 | 96.5 | 0.6 | 0.2 | 1.7 | 9.0
CC1=NN(c2ccccc2)C(=O)/C1=C/c1cccc(C)c1 | 2.5 | -8.3 | -0.1 | 0.0 | 6.9 | 94.4*
COc1cc(Cl)c(C)cc1NC(=O)CN(C)C1CCS(=O)(=O)C1 (centres undefined) | -3.1 | -27.3 | -0.1 | -0.1 | 16.4 | -4.2
Cc1noc(NS(=O)(=O)c2ccc(NC(=O)CCN3C(=O)c4ccccc4C3=O)cc2)c1C | -9.5 | -0.7 | -0.3 | 0.0 | 1.8 | 94.4*
Cc1ccc(N/N=C(\C#N)C(=N)N2CCCCC2)cc1 | 8.8 | 5.6 | -0.5 | -0.1 | 26.7 | 98.8*
O=C(Nc1ccc2cn[nH]c2c1)c1ccccc1F | 8.4 | nt | 0.1 | -0.1 | 105.5* | -22.3
Cc1ccc(NC2CCCN(C(=O)C3CCCC3)C2)cc1C (centres undefined) | 1.4 | -17.4 | 0.3 | 0.0 | 33.6 | 99.0*
O=C(O)c1ccc2nc(-c3ccccc3)c(-c3ccccc3)nc2c1 | 0.2 | 5.1 | -0.8 | 0.3 | -0.4 | 7.7
COc1ccc(Br)cc1/C=N/NC(=O)c1ccc(COc2ccc3c(c2)CCC3)o1 | 21.9 | -21.9 | 0.6 | 0.0 | 62.0* | -1.8
CC(C)CN(C(=O)c1cccc(S(=O)(=O)N2CCN(Cc3ccccc3)CC2)c1)C1CCS(=O)(=O)C1 (centres undefined) | 6.7 | -4.1 | -0.3 | 0.2 | 2.2 | -13.0
O=C(NC(=S)NCc1ccccc1)c1ccccc1F | -4.6 | 10.6 | -1.0 | -0.1 | 0.2 | -11.9
CC(=O)NC(=S)NNC(=O)CCc1ccccc1 | 9.7 | nt | 0.6 | 0.0 | -0.3 | 41.1
C#CC(=O)N(c1cccc(OC)c1)C(C(=O)NC1CCCC1)c1cccs1 (centres undefined) | 25.5 | 331.1* | 0.2 | 0.0 | -15.7 | 8.5
Cc1ccc(Cl)cc1NC(=S)NN | 12.5 | 21.2 | -3.3 | -0.1 | 23.1 | 10.2
COc1ccc(NC(=O)Nc2nnc(-c3ccccc3F)s2)cc1 | 11.3 | -5.0 | 0.0 | 0.0 | 71.5* | -6.9
CSc1ccc(CN2CCC(N3CC(C)OC(C)C3)CC2)cc1 (centres undefined) | 5.6 | 284.6* | 0.2 | 0.0 | 1.4 | 2.0
CCCC(CCC)c1nnc(NC(=O)c2ccco2)s1 | 3.0 | -8.4 | 0.1 | 0.3 | -2.6 | -0.6
CCCc1cc(=O)[nH]c(SCC(=O)Nc2nc(-c3ccccc3)cs2)n1 | 19.0 | -3.3 | 0.8 | 0.0 | 8.4 | 98.8*
NC(=O)C1C(c2ccccc2)=C1c1ccccc1 | 9.2 | i | -0.4 | -0.1 | -4.8 | 96.6*
O=c1oc2ccccc2c(NC2CCCCC2)c1NS(=O)(=O)c1ccc(F)cc1 | 12.8 | -0.3 | -0.4 | 0.7 | -0.9 | 10.3
Clc1ccsc1-c1ccnc(-n2cccc2)n1 | 3.2 | 16.9 | 0.4 | -0.2 | 57.4* | 3.0
SMILES | VLA-4 inh | SUMO Mot1 rescue | Bfl-1 A1 inh | Efflux pump mplx | AHR activator | ALR H2O2 inh
Cc1ccc(NC(=O)N2CCCCC2)cc1[N+](=O)[O-] | 5.0 | -4.1 | -2.3 | 0.2 | 18.9 | -2.9
COc1ccc(C(=O)c2oc3nc(C)cc(C)c3c2N)cc1 | 14.8 | 2.1 | 0.0 | -0.1 | -5.7 | 9.6
COc1ccccc1N1CCN(C2CCCN(C(=O)CN3CCCCC3=O)C2)CC1 (centres undefined) | -13.2 | -5.8 | 0.5 | 0.0 | 10.9 | 13.0
CCCCOc1ccc(Nc2nc(C)cc(C)c2C#N)cc1 | 5.7 | -19.2 | 0.0 | -0.1 | 41.8 | -44.2
CCOC(=O)c1[nH]ncc1CN1CCN(Cc2ccccc2)C(CCO)C1 (centres undefined) | -0.9 | -10.8 | 1.1 | -0.1 | 4.4 | 2.4
Cc1ccc(C(=O)N(Cc2nc(-c3ccc(C)cc3)no2)C(C)C)cc1 | 12.5 | 102.4 | 0.5 | 0.1 | 6.9 | 11.3
O=C(CC1C(=O)NCCN1Cc1cccc(F)c1F)NC1CCCCCC1 (centres undefined) | -8.5 | -2.6 | -0.2 | -0.3 | -5.0 | 0.6
CCC(=O)Nc1cccc(-c2cn3ccsc3n2)c1 | 0.0 | 18.2 | 0.6 | 0.0 | 53.8* | 5.8
CCOC(=O)C1CCCN(C2=NC(=O)/C(=C/c3ccc(N(C)C)cc3)S2)C1 (centres undefined) | i | -1.9 | -0.5 | 0.8 | 7.9 | 99.9*
CC(=O)c1cc(CN2CCN(CCc3ccccc3)C(CCO)C2)cs1 (centres undefined) | 8.3 | 10.1 | 0.5 | 0.0 | 1.4 | -1.5
COc1ccc(N2CCN(C(=O)CCc3ccccc3)CC2)cc1 | 6.9 | 13.1 | 0.5 | -0.1 | 2.3 | 97.1*
Cc1cccc2cc(-c3ccccc3)c(-c3ccccc3)c[n+]12 | 11.4 | 33.1 | -0.4 | -0.1 | 1.5 | -0.8
CCC(=O)Nc1cccc(-c2cnc3ccccc3n2)c1 | 7.7 | nt | -1.8 | 0.0 | 2.3 | 87.9*
Oc1ccc(/C=N/n2cc(-c3ccccc3)[nH]c2=S)cc1 | 18.4 | nt | 0.6 | -0.1 | 64.2* | 98.8*
Cc1c(Br)cc(C(=O)NCc2ccco2)c(C)c1C | 20.5 | 1.9 | 0.4 | 0.0 | 4.4 | 98.1*
CCC(=O)N(C)CCc1cc2c(c(OC)c1/C=N/Nc1ccc(C(=O)O)cc1)OCO2 | 12.2 | 33.1 | 0.9 | -0.1 | -4.2 | 98.7*
COc1ccc(NC(=O)Nc2ccc(O)c3ccccc23)cc1 | -6.3 | -14.2 | 0.4 | -0.2 | 75.2* | 26.5
O=C(O)c1cccn2c(=O)c3ccccc3nc12 | 13.9 | 128.7 | 1.3 | 0.0 | 2.2 | -4.9
Cc1c(Cl)c(-c2n[nH]c(=S)n2Cc2ccco2)nn1C | 1.1 | -5.3 | -0.3 | 0.0 | 4.2 | 21.0
COc1nc(Nc2ccc(C(C)=O)cc2)nc(OC)n1 | -8.1 | -11.5 | -2.9 | -0.1 | 3.0 | 1.9
COc1ccc(OC)c(S(=O)(=O)NC(N)=NCCc2ccccc2)c1 | 21.8 | 7.7 | 0.3 | -0.1 | -0.8 | -12.5
Clc1cccc(C2Nc3cccc4cccc(c34)N2)c1Cl | 3.7 | -18.2 | -0.2 | 0.2 | 58.9* | -3.2
CCC(CC)C(=O)Nc1cc(C)c2c(=O)oc3ccccc3c2n1 | -19.1 | 3.7 | 0.1 | 0.1 | 50.1* | 2.7
CCOc1ccc(-c2nnc3ccc(SC(C)C)nn23)cc1 | 24.4 | 16.9 | 0.1 | 0.3 | 51.0* | nt
CCOC(=O)CCc1c(C)c2ccc(O)cc2oc1=O | -11.1 | 494.2 | -0.1 | -0.1 | 0.7 | 80.9*
CC(=O)c1c(C)n([O-])c2ccc(C)cc2[n+]1=O | 30.2 | 4.0 | 0.7 | 0.0 | 59.6* | -18.0
CC(=O)CSc1nnc(CN2C(=O)CSc3ccc(C(F)(F)F)cc32)n1C | 2.5 | 1.3 | -0.9 | -0.1 | -3.4 | 12.6
